The values below come from PubChem BioAssay (NCATS).

A number with no mark means an inactive call. Inconclusive results are not listed. Calls of active or inactive are those of the source. Unless noted, calls follow the shape of the dose curve; as a rule, active = well fitted curve in either direction with a large enough effect (not every such curve was filed as active); inconclusive = small, poorly fitted or top-dose-only effect, or another doubt; inactive = flat fitted curve, though single readings scatter.

Assay [1] deals with Lysosomal acid glucosylceramidase (Homo sapiens) (UniProt P04062). The experiment in a line: Glucocerebrosidase-p2 (AID 348; in the data active = potency below about 10 µM; also: potency is read from the fitted curve at half-maximal effect). Particulars: purified GBA, blue fluorogenic substrate, 40 min. The gist of the method: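 Normal human glucocerebrosidase (0.2 nM) with blue fluorogenic substrate (80 uM final) in citrate/phosphate pH 5.9 with 10mM sodium taurocholate, 0.01% tween-20; 40 min RT, NaOH/glycine stop; fluorescence Ex 365/Em 440; AC50 from a titration from 0.6 nM upwards.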
Lysosomal acid glucosylceramidase (Homo sapiens), sequence (P04062 whole entry, looked up): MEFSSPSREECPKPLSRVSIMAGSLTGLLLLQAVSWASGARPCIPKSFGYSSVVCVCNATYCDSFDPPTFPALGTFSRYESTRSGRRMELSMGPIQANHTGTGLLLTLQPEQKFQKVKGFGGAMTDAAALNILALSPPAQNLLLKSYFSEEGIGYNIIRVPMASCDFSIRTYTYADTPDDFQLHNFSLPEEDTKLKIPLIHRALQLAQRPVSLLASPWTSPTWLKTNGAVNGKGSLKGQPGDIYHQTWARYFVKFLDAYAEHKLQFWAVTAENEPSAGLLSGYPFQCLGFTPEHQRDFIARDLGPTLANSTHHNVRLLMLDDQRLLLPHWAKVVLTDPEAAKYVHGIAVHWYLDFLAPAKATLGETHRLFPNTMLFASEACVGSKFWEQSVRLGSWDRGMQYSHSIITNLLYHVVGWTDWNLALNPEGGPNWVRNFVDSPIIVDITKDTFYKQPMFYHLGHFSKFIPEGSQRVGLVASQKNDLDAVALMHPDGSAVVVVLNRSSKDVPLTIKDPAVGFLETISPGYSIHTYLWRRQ

Assay [2] can be described thus: AP1 Signaling Pathway (AID 357).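 Also: ME-180 reporter cells stimulated with EGF at its EC50 level; % is scaled to controls: 0 for no effect and ±100 for the full control effect.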 To be noted: ME-180 AP-1-bla reporter, EGF-induced, beta-lactamase ratio, 5 h; at 7.69 µM (top of the series) unless noted. The gist of the method:
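Read-out was the 460nm/530nm emission ratio (excitation 405nm) after CCF4 loading for 2.5 hours at room temperature. Cells carried an AP-1-driven beta-lactamase reporter, were stimulated with EC50 EGF plus compound for 5 hours, and AC50 values came from titrations.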

Assay [3] has as its target Cytochrome P450 1A2 (Homo sapiens) (UniProt P05177). The experiment in a line: p450-cyp1a2 (AID 410; calls by dose curve; also: potency is read from the fitted curve at half-maximal effect). Particulars: recombinant CYP1A2, luciferin-ME demethylation, luminescence; series mostly up to 11.4 µM. An outline of the steps: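 O-Demethylation of luciferin 6' methyl ether by human CYP1A2 is monitored as luciferase luminescence. Substrate sits at Km (100uM); enzyme is 20nM. Values are scaled to 57 uM furafylline as maximal inhibition.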

A short description of assay [4]: NFAT Signaling Pathway (AID 444).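 Also: carbachol stimulus at about its EC50 of 1 µM final; % is scaled to controls: 0 for no effect and ±100 for the full control effect.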 To be noted: Jurkat NFAT-bla M1, carbachol, beta-lactamase ratio, 5 h; at 7.69 µM (top of the series) unless noted. An outline of the steps: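 Jurkat cells carrying an NFAT-driven β-lactamase reporter and co-transfected muscarinic M1 receptor were treated with compound plus carbachol (1 uM final, an EC50 level) for 5 h at 37 °C. CCF4 loading followed for 1 h at RT; 460/530 nm ratio gave %activity.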

Assay [5] can be described thus: Stat Signaling Pathway (AID 446).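 Also: ME-180 cervical cancer cells given 40 pM IL-6 alongside compound; SIE-controlled beta-lactamase reporter measured as 460/530 nm FRET emission ratio; % is scaled to controls: 0 for no effect and ±100 for the full control effect.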 Particulars: ME-180 SIE beta-lactamase reporter, IL-6 stimulated, 5 h; at 7.69 µM (top of the series) unless noted. An outline of the steps: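 FRET read-out (405 nm excitation, 460/530 nm emission) of a beta-lactamase reporter under a STAT-inducible element in ME-180 cervical carcinoma cells. Cells with compound receive 40 pM IL-6 for 5 h. Values are normalised to AC90 stimulation and AC90 JAK-inhibitor controls.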

Assay [6] deals with Glucocorticoid receptor (Homo sapiens) (UniProt P04150). The experiment in a line: GR-GFP Redistribution (AID 450;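 active = compounds whose dose series gives a full or clear partial fitted curve of increased nuclear translocation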; also: potency is read from the fitted curve at half-maximal effect). To be noted: U2OS GR-GFP nuclear translocation, laser cytometry, 2 h.
Glucocorticoid receptor (Homo sapiens), sequence (P04150 whole entry, looked up, the tested form may be a part): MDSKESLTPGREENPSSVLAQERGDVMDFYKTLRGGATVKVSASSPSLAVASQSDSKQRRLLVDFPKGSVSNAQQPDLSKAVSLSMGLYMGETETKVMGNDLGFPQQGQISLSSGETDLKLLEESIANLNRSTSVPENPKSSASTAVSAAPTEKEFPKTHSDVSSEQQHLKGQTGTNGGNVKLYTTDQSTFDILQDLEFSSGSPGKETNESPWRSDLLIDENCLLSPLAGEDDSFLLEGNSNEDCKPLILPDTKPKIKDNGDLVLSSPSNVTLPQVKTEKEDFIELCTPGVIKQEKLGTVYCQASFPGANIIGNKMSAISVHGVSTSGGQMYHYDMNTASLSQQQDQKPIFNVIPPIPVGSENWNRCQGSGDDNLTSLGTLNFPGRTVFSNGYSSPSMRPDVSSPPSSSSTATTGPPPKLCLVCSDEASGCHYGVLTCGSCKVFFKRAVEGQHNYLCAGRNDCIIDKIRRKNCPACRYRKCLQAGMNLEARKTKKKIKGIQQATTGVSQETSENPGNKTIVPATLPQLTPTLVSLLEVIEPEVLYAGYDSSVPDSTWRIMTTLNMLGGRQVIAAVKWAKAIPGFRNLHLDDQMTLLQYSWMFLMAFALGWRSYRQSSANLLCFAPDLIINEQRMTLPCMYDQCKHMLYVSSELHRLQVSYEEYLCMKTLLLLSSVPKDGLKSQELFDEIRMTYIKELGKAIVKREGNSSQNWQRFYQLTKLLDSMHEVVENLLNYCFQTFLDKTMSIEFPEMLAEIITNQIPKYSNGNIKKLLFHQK
Assay [7] addresses Mitogen-activated protein kinase 10 (Mus musculus) (UniProt Q61831). Put plainly: JNK3 AlphaScreen Assay (AID 530).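 Also: kinase came from lysate of stimulated human HepG2 cells; % is scaled to controls: 0 for no effect and ±100 for the full control effect.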 Particulars: JNK3 lysate, c-Jun phosphorylation; series mostly up to 11.4 µM. An outline of the steps: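 Phosphorylation of biotinylated GST-cJun(1-79) at Ser73 is measured by AlphaScreen proximity luminescence. Enzyme is JNK3 in HepG2 lysates activated with interleukin-1beta and tumor necrosis factor alpha; ATP is 10 uM final.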
(Bead proximity is the source of the signal in Alpha formats.)

Assay [8] addresses 3',5'-cyclic-AMP phosphodiesterase 4B (Homo sapiens) (UniProt Q07343). Put plainly: qHTS Assay for Inhibitors of PDE-IV (AID 607; active = well fitted activation curve with a large enough effect in the main read-out, with a control signal flat, not every such curve was filed as active; also: % of control where 0% means no effect). Particulars: HEK293 ACTOne CNG channel cells, membrane potential fluorescence; series mostly up to 22.9 µM. The gist of the method:
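Cell-based read-out of cAMP via a modified cyclic nucleotide-gated channel and membrane potential dye (535/590 nm) in HEK293 cells expressing PDE4 endogenously. Compounds tested up to 22.9 uM final; 100 uM RO 20-1724 reference.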
On the technique in general: qHTS replaces the single test concentration by a dilution series.

For assay [9], the target named is Cytochrome P450 2C19 (Homo sapiens) (UniProt P33261). Put plainly: qHTS Assay for Inhibitors and Substrates of Cytochrome P450 2C19 (AID 899; active = well fitted curve in the direction sought with a large enough effect; an effect the other way counts as inactive or inconclusive; also: nearly all actives have a fitted effect of over 60% in size; also: potency is read from the fitted curve at half-maximal effect). To be noted: recombinant CYP2C19, luciferin-H EGE luminescence; series mostly up to 11.4 µM. The gist of the method: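 In 50mM KPO4, the reaction held 5nM enzyme and KM-level (10uM) Luciferin-H EGE; it ran 60 min at 37C after NADPH regeneration and a 10 min compound preincubation. Luminescence values were scaled to 57uM ketoconazole as complete inhibition.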
Cytochrome P450 2C19 (Homo sapiens), sequence (P33261 whole entry, looked up): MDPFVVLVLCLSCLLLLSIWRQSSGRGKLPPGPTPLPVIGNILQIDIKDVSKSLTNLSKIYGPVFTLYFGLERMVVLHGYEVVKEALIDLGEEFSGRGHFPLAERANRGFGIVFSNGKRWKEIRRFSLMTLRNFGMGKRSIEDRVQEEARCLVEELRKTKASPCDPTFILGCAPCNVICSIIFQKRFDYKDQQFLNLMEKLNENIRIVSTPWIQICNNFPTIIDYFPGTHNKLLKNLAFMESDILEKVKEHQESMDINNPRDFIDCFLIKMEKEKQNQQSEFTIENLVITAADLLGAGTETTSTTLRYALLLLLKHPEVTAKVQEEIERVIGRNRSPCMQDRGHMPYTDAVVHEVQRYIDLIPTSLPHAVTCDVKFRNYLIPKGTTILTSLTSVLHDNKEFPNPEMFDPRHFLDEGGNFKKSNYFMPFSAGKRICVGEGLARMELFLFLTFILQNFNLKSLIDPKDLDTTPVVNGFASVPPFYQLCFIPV

For assay [10], the target named is Glucocorticoid receptor (Homo sapiens) (UniProt P04150). The experiment in a line: GR-EFC Redistribution (AID 451; calls by dose curve; also: potency is read from the fitted curve at half-maximal effect). Particulars: CHO-K1 GR-EFC translocation, beta-gal luminescence, 2 h. An outline of the steps: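 CHO-K1 cells stably expressing nuclear-localized β-gal enzyme acceptor and GR fused C-terminally to the enzyme donor fragment; ligand-driven nuclear translocation restores β-gal by complementation. Compounds titrated up to 46 uM final, 2 h at 37 °C; luminescence read.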

Assay [11] has as its target Cytochrome P450 2C9 (Homo sapiens) (UniProt P11712). The experiment in a line: qHTS Assay for Inhibitors and Substrates of Cytochrome P450 2C9 (AID 883; active = well fitted curve in the direction sought with a large enough effect; an effect the other way counts as inactive or inconclusive; also: potency is read from the fitted curve at half-maximal effect; nearly all actives have a fitted effect of over 60% in size). Particulars: recombinant CYP2C9, luciferin-H luminescence, 60 min; series mostly up to 11.4 µM. An outline of the steps: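 CYP2C9 deoxyluciferin hydroxylation, 37C, 60 min with NADPH regeneration; 10nM enzyme, 100uM Luciferin-H (KM). Glo detection reagent stopped reaction; luminescence normalized to sulphaphenazole (57uM) full inhibition.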

Assay [12] has as its target Cytochrome P450 3A4 (Homo sapiens) (UniProt P08684). The experiment in a line: qHTS Assay for Activators of Cytochrome P450 3A4 (AID 885; active = well fitted curve in the direction sought with a large enough effect; an effect the other way counts as inactive or inconclusive; also: nearly all actives have a fitted effect of over 65% in size). Particulars: recombinant CYP3A4, Luciferin-PPXE luminescence, 60 min; series mostly up to 11.4 µM. The gist of the method:
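Luminescent readout of luciferin formed from 25 uM Luciferin-PPXE (KM level) by 20 nM CYP3A4 in 200 mM KPO4, with 60 min NADPH-driven reaction at room temperature after 10 min compound exposure. Ketoconazole (57 uM) defined 100% inhibition.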

Assay [13] is described as follows: qHTS Assay for Identification of Small Molecule Agonists for Hypoxia Response Element Signaling Pathway (AID 914; active = well fitted activation curve with a large enough effect in the signal ratio, with a control signal flat, not every such curve was filed as active; the % refers to the signal ratio; also: % of control where 0% means no effect). To be noted: ME-180 (cervical carcinoma) HRE-bla reporter, beta-lactamase ratio, CoCl2, 17 h; activation: hits give high values. An outline of the steps: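 Read-out: CCF4 FRET ratio of 460nm to 530nm emission (excitation 405nm) after 2.5 hours at room temperature, taken from HRE-bla ME-180 cells that had been exposed to compound and EC50 CoCl2 for 17 hours.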

Cytochrome P450 1A2 (Homo sapiens), sequence (P05177 whole entry, looked up): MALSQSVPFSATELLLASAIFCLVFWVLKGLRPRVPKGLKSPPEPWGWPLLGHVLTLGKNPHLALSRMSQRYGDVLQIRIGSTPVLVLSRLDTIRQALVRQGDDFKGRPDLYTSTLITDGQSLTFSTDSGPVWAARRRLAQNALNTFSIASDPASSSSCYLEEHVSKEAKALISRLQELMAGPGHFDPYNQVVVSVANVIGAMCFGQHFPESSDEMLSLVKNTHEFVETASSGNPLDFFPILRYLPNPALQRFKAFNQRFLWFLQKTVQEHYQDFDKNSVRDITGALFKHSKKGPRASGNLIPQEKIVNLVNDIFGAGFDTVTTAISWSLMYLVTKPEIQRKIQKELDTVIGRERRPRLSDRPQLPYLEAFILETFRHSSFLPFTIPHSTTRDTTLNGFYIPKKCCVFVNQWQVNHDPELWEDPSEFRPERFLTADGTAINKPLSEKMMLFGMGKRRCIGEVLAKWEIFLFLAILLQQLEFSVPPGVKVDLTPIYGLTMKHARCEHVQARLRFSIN
3',5'-cyclic-AMP phosphodiesterase 4B (Homo sapiens), sequence (Q07343 whole entry, looked up): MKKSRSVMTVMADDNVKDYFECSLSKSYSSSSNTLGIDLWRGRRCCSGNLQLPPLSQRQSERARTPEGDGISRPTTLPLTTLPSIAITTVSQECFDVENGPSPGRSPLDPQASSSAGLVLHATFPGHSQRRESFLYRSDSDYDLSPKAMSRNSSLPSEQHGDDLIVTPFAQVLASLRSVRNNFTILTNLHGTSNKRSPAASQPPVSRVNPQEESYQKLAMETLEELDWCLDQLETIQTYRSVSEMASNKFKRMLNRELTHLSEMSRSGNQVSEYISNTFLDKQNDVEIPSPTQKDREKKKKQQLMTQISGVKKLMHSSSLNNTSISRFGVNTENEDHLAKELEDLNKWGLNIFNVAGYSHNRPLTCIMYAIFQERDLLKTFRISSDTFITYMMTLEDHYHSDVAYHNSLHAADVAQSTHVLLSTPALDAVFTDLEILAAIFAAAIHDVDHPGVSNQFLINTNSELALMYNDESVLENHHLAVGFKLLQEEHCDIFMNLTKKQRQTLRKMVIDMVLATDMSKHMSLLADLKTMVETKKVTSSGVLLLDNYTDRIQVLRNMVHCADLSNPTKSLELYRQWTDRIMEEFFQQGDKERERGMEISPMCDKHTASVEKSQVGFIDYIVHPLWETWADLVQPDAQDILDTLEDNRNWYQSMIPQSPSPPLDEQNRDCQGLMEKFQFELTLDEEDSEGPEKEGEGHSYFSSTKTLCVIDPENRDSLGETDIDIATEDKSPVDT
Cytochrome P450 3A4 (Homo sapiens), sequence (P08684 whole entry, looked up): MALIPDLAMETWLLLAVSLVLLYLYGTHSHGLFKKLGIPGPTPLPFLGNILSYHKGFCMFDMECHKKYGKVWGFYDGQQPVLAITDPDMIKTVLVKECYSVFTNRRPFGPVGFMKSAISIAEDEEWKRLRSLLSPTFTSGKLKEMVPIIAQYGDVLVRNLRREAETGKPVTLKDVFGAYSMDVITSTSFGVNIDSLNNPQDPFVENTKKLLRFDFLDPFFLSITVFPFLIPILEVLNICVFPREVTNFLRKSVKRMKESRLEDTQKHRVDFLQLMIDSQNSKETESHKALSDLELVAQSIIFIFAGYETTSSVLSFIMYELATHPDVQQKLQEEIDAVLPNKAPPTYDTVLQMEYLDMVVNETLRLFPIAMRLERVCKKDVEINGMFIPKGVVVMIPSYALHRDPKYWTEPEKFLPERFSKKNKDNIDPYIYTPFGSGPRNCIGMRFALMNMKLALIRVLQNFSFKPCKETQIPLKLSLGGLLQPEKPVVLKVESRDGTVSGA
Cytochrome P450 2C9 (Homo sapiens), sequence (P11712 whole entry, looked up): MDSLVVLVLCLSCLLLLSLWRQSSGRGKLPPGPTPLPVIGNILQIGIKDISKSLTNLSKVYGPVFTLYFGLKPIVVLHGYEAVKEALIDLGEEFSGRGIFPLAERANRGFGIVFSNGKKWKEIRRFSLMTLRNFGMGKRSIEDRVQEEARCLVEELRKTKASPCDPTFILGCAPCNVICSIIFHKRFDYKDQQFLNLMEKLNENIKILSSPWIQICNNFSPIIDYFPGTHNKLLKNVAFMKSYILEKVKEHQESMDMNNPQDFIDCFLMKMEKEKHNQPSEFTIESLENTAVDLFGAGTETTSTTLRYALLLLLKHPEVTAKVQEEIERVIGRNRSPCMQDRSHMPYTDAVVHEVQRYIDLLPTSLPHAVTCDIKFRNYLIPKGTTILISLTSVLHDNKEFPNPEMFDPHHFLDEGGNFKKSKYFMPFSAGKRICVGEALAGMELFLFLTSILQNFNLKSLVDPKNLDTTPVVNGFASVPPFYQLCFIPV

Turning to `c1cncc(CNc2ncn[nH]2)c1`, the Potency was above 11.4 µM in assay [1] and above 46 µM in [6]. Also, the figures for the activity change, negative = inhibition in assay [2] and in assay [4] were 12.7% and 15.3%, respectively. The Potency entry in assay [3], in assay [7], in assay [8] and in assay [9] was “inactive” in each case. The activity, negative = inhibition in [5] was -1.59%.
`Cc1ccc(S(=O)(=O)N[C@H](CN)C(=O)O)cc1`: the values for the Potency in assay [1], in [6] and in assay [10] were above 11.4 µM, above 46 µM and above 9.22 µM, respectively. Further, the activity change, negative = inhibition in assay [2] is 10.5%; in [3] it was -18.5% [at 2.29 µM]; in [4], 3.21%. For the same compound, in assay [5], the activity, negative = inhibition was 8.31%. The Potency entry in [8] and in [9] was “inactive” each time.
Regarding `Nc1cc(C(=O)O)[nH]c(=O)n1`, the Potency in [1] is above 11.4 µM; in assay [6], above 46 µM. Further, the activity change, negative = inhibition in assay [2] is 3.6%; in [4], 8.92%. In addition, the Potency entry in [3], in [7] and in assay [8] was “inactive” throughout. Also, in assay [5], the activity, negative = inhibition was 13.8%.
Consider `CCN1CCCCC(=N/O)/C(=N/O)CCCC1`, for which the values for the Potency in assay [1] and in [6] were above 11.4 µM and above 46 µM, respectively. The activity change, negative = inhibition in assay [2] was -1.64%; in [4], -10.8%. Besides, the Potency entry in [3], in [7] and in assay [8] was “inactive” each time. The activity, negative = inhibition in assay [5] was 2.5%.
With `c1cc(CSSCc2ccncc2)ccn1`, the Potency is above 11.4 µM in [1]; 2 µM (active) in [3]; above 46 µM in assay [6]; 1.58 µM (active) in [11]; 1.26 µM (active) in assay [9]. Besides, the activity change, negative = inhibition in [2] was -3.12%; in [4], 12.2%. In [5], the activity, negative = inhibition is -6.55%. In addition, the Potency result in assay [7], in assay [8] and in assay [12] was “inactive” throughout.
On to `Nc1nc(N)[n+]([O-])c(N)c1NCO`, for which the figures for the Potency in assay [1] and in [6] were above 11.4 µM and above 46 µM, respectively. In addition, the activity change, negative = inhibition is 7.34% in [2] and 9.37% in assay [4]. The Potency entry in assay [3], in assay [7] and in [8] was “inactive” each time. Also, the activity, negative = inhibition in assay [5] is 7%.
Take `O=C(O)[C@@H](O)Cc1ccccn1`: the results for the Potency in [1] and in assay [6] were above 11.4 µM and above 46 µM, respectively. Moreover, the results for the activity change, negative = inhibition in assay [2] and in assay [4] were 4.97% and 2.96%, respectively. Further, the Potency result in assay [3], in assay [7] and in [8] was “inactive” throughout. Further, the activity, negative = inhibition in [5] is 4.36%. Besides, the activation in assay [13] is 0.65%.
As to `O=C1C2=C(Nc3cc([N+](=O)[O-])ccc3N2)O[C@@H]1c1c[nH]c2ccc(COc3ccccc3)cc12`, the Potency in assay [1] was above 11.4 µM; in [3], 2.51 µM (active); in [6] it was above 46 µM. Also, the activity change, negative = inhibition was -21.7% in [2] and 6.34% in assay [4]. The activity, negative = inhibition in assay [5] is 0.333%. Besides, the Potency result in [7], in assay [8] and in assay [12] was “inactive” throughout.
